# Source: PubChem BioAssay (NCATS)
# A number with no mark means an inactive call. Results filed as inconclusive are left out. Active and inactive are the calls of the source. Unless noted, calls follow the shape of the dose curve; as a rule, active = well fitted curve in either direction with a large enough effect (not every such curve was filed as active); inconclusive = small, poorly fitted or top-dose-only effect, or another doubt; inactive = flat fitted curve, though single readings scatter.
# Tests used:
# [1] = molecular target: Lysosomal acid glucosylceramidase (Homo sapiens) (UniProt P04062); test: Glucocerebrosidase-p2 (AID 348; in the data active = potency below about 10 µM; also: potency is read from the fitted curve at half-maximal effect); details: purified GBA, blue fluorogenic substrate, 40 min
# How it was run: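 Compounds titrated from 0.6 nM upwards against 0.2 nM enzyme in pH 5.9 citric acid/KH2PO4, taurocholate, tween-20; blue fluorogenic substrate 80 uM, 40 min room temperature, stopped and read Ex 365/Em 440 for AC50.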
# [2] = AP1 Signaling Pathway (AID 357); details: ME-180 AP-1-bla reporter, EGF-induced, beta-lactamase ratio, 5 h; at 7.69 µM (top of the series) unless noted;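 also: ME-180 reporter cells stimulated with EGF at its EC50 level; % is scaled to controls: 0 for no effect and ±100 for the full control effect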
# How it was run: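 AP-1-bla ME-180 cells, Opti-MEM + 0.5% dialyzed FBS, plated overnight 37 °C. Cpd titration + EC50 EGF, 5 h 37 °C. CCF4 2.5 h RT; ex 405, em 460/530 ratio → %activity, AC50.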
# [3] = molecular target: Cytochrome P450 1A2 (Homo sapiens) (UniProt P05177); test: p450-cyp1a2 (AID 410; calls by dose curve; also: potency is read from the fitted curve at half-maximal effect;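 as to activity change, negative = inhibition: -100% = full effect of reference inhibitor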); details: recombinant CYP1A2, luciferin-ME demethylation, luminescence; series mostly up to 57 µM
# How it was run: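 Luminescent readout of luciferin formed from Luciferin-ME by human CYP1A2; data normalized against complete inhibition by 57 uM furafylline. Enzyme 20nM, substrate 100uM at Km, 100mM KPO4 buffer, 60 min reaction at room temperature.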
# [4] = NFAT Signaling Pathway (AID 444); details: Jurkat NFAT-bla M1, carbachol, beta-lactamase ratio, 5 h; at 7.69 µM (top of the series) unless noted;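 also: carbachol stimulus at about its EC50 of 1 µM final; % is scaled to controls: 0 for no effect and ±100 for the full control effect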
# How it was run: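 Jurkat cells carrying an NFAT-driven β-lactamase reporter and co-transfected muscarinic M1 receptor were treated with compound plus carbachol (1 uM final, an EC50 level) for 5 h at 37 °C. CCF4 loading followed for 1 h at RT; 460/530 nm ratio gave %activity.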
# [5] = Stat Signaling Pathway (AID 446); details: ME-180 SIE beta-lactamase reporter, IL-6 stimulated, 5 h; at 7.69 µM (top of the series) unless noted;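 also: ME-180 cervical cancer cells given 40 pM IL-6 alongside compound; SIE-controlled beta-lactamase reporter measured as 460/530 nm FRET emission ratio; % is scaled to controls: 0 for no effect and ±100 for the full control effect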
# How it was run: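 IL-6/STAT signaling read in ME-180 cells via an SIE beta-lactamase reporter. Stimulus was 40 pM IL-6 (its AC50) for 5 hrs, so both activation and inhibition register.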
# [6] = molecular target: Glucocorticoid receptor (Homo sapiens) (UniProt P04150); test: GR-EFC Redistribution (AID 451; calls by dose curve; also: potency is read from the fitted curve at half-maximal effect); details: CHO-K1 GR-EFC translocation, beta-gal luminescence, 2 h
# How it was run: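 CHO-K1 cells stably expressing nuclear-localized β-gal enzyme acceptor and GR fused C-terminally to the enzyme donor fragment; ligand-driven nuclear translocation restores β-gal by complementation. Compounds titrated up to 46 uM final, 2 h at 37 °C; luminescence read.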
# [7] = molecular target: Mitogen-activated protein kinase 10 (Mus musculus) (UniProt Q61831); test: JNK3 AlphaScreen Assay (AID 530); details: JNK3 lysate, c-Jun phosphorylation; series mostly up to 57.1 µM;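 also: kinase came from lysate of stimulated human HepG2 cells; signal reports phosphorylation of biotinylated GST-cJun 1-79 at Ser73 with 10 µM ATP; % is scaled to controls: 0 for no effect and ±100 for the full control effect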
# How it was run: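 Inhibitors reduce antibody binding to phosphorylated biotin-cJun, lowering AlphaScreen luminescence. Lysates from HepG2 cells pre-activated by IL-1beta plus TNF-alpha supplied JNK3; compounds were titrated.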
# [8] = molecular target: 3',5'-cyclic-AMP phosphodiesterase 4B (Homo sapiens) (UniProt Q07343); test: qHTS Assay for Inhibitors of PDE-IV (AID 607; active = well fitted activation curve with a large enough effect in the main read-out, with a control signal flat, not every such curve was filed as active; also: % of control where 0% means no effect); details: HEK293 ACTOne CNG channel cells, membrane potential fluorescence; series mostly up to 22.9 µM
# How it was run: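 Live HEK293 cells with a modified cyclic nucleotide-gated (CNG) channel report intracellular cAMP via membrane-potential dye fluorescence (ex 535/em 590 nm). Endogenous PDE-IV was targeted. Compounds were tested at up to 22.9 uM final; RO 20-1724 100 uM served as control.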
# [9] = molecular target: Cytochrome P450 3A4 (Homo sapiens) (UniProt P08684); test: qHTS Assay for Activators of Cytochrome P450 3A4 (AID 885; active = well fitted curve in the direction sought with a large enough effect; an effect the other way counts as inactive or inconclusive; also: nearly all actives have a fitted effect of over 65% in size; also: potency is read from the fitted curve at half-maximal effect); details: recombinant CYP3A4, Luciferin-PPXE luminescence, 60 min; series mostly up to 57.1 µM
# How it was run: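 Quantitative HTS format: compounds preincubated with 20nM human CYP3A4 and Luciferin-PPXE substrate at KM, reaction started by NADPH regeneration, stopped after 60 min, luciferase luminescence read 20 min later.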
# [10] = molecular target: Cytochrome P450 2D6 (Homo sapiens) (UniProt P10635); test: qHTS Assay for Inhibitors and Substrates of Cytochrome P450 2D6 (AID 891; active = well fitted curve in the direction sought with a large enough effect; an effect the other way counts as inactive or inconclusive; also: potency is read from the fitted curve at half-maximal effect; nearly all actives have a fitted effect of over 60% in size); details: recombinant CYP2D6, luciferin-ME EGE luminescence; series mostly up to 57.1 µM
# How it was run: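 Human CYP2D6 (5 nM) with 30 uM Luciferin-ME EGE (at Km) in 100 mM KPO4, compound preincubated 10 min, then NADPH regeneration system for 60 min at room temperature. Luciferin read by luminescence; normalized to 1.43 uM quinidine.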
# [11] = Primary qHTS for small molecule stabilizers of the endoplasmic reticulum resident proteome: Secreted ER Calcium Modulated Protein (SERCaMP) assay (AID 1508630; active = well fitted curve in the direction sought with a large enough effect; an effect the other way counts as inactive or inconclusive; also: % is scaled to controls: 0 for no effect and ±100 for the full control effect); details: SH-SY5Y GLuc-SERCaMP (Gaussia luciferase released on ER calcium loss) secretion, thapsigargin, luminescence; series mostly up to 38.4 µM
# How it was run: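 GLuc-SERCaMP-expressing SH-SY5Y cells, pretreated 16 h with compound, are challenged with thapsigargin to empty ER calcium stores; after 4 h, coelenterazine is added directly to the medium and luminescence is imaged.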
# [12] = molecular target: Glucocorticoid receptor (Homo sapiens) (UniProt P04150); test: GR-GFP Redistribution (AID 450;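 active = compounds whose dose series gives a full or clear partial fitted curve of increased nuclear translocation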; also: potency is read from the fitted curve at half-maximal effect); details: U2OS GR-GFP nuclear translocation, laser cytometry, 2 h
# [13] = molecular target: Cytochrome P450 2C19 (Homo sapiens) (UniProt P33261); test: qHTS Assay for Inhibitors and Substrates of Cytochrome P450 2C19 (AID 899; active = well fitted curve in the direction sought with a large enough effect; an effect the other way counts as inactive or inconclusive; also: nearly all actives have a fitted effect of over 60% in size; also: potency is read from the fitted curve at half-maximal effect); details: recombinant CYP2C19, luciferin-H EGE luminescence; series mostly up to 57.1 µM
# How it was run: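 In 50mM KPO4, the reaction held 5nM enzyme and KM-level (10uM) Luciferin-H EGE; it ran 60 min at 37C after NADPH regeneration and a 10 min compound preincubation. Luminescence values were scaled to 57uM ketoconazole as complete inhibition.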
# [14] = molecular target: Cytochrome P450 2C9 (Homo sapiens) (UniProt P11712); test: qHTS Assay for Inhibitors and Substrates of Cytochrome P450 2C9 (AID 883; active = well fitted curve in the direction sought with a large enough effect; an effect the other way counts as inactive or inconclusive; also: potency is read from the fitted curve at half-maximal effect; nearly all actives have a fitted effect of over 60% in size); details: recombinant CYP2C9, luciferin-H luminescence, 60 min; series mostly up to 57.1 µM
# How it was run: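 CYP2C9 deoxyluciferin hydroxylation, 37C, 60 min with NADPH regeneration; 10nM enzyme, 100uM Luciferin-H (KM). Glo detection reagent stopped reaction; luminescence normalized to sulphaphenazole (57uM) full inhibition.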
# [15] = qHTS Assay for Identification of Small Molecule Agonists for Hypoxia Response Element Signaling Pathway (AID 914; active = well fitted activation curve with a large enough effect in the signal ratio, with a control signal flat, not every such curve was filed as active; the % refers to the signal ratio; also: % of control where 0% means no effect); details: ME-180 (cervical carcinoma) HRE-bla reporter, beta-lactamase ratio, CoCl2, 17 h; activation: active compounds read high
# How it was run: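 Positive modulation of EC50 CoCl2-induced hypoxia response element signaling is measured in ME-180 cells with a beta-lactamase reporter. Compounds are titrated, incubation runs 17 hours, and %Activity derives from the blue/green ratio.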
# [16] = Confirmation and Secondary Assay for Modulators of Hemoglobin Beta Chain Splicing at IVS2 654 locus (AID 910; active = well fitted curve in the direction sought with a large enough effect; an effect the other way counts as inactive or inconclusive;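 also: per-well total GFP intensity by laser scanning cytometry after 2-day treatment; % of control where 0% means no effect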); details: HeLa EGFP-654 splicing reporter, GFP fluorescence, 48 h; series mostly up to 38.3 µM
# How it was run: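 HeLa cells stably carrying EGFP interrupted by mutant beta-globin IVS2-654 intron (CMV-driven) were treated with compound for 2 days at 37C; corrected splicing was scored as total peak GFP intensity per well (488 nm excitation, 500-520 nm emission).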
# [17] = Confirmation and Secondary Assay for Modulators of Hemoglobin Beta Chain Splicing at IVS2 705 locus (AID 930; active = well fitted curve in the direction sought with a large enough effect; an effect the other way counts as inactive or inconclusive;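 also: HeLa cells stably expressing the EGFP-705 splicing reporter; GFP fluorescence per well restored by corrected splicing of the IVS2-705 intron in EGFP; % of control where 0% means no effect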); details: HeLa EGFP-705 splicing reporter, GFP fluorescence, 48 h; series mostly up to 38.3 µM
# How it was run: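 First, HeLa EGFP-705 cells are seeded at 500/well in Optimem with 2% FCS and left overnight. Next, compound or DMSO is added for 2 days. Finally wells are laser-scanned and total peak GFP intensity scored.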
# Sequence of Lysosomal acid glucosylceramidase (Homo sapiens) (P04062 whole entry, looked up): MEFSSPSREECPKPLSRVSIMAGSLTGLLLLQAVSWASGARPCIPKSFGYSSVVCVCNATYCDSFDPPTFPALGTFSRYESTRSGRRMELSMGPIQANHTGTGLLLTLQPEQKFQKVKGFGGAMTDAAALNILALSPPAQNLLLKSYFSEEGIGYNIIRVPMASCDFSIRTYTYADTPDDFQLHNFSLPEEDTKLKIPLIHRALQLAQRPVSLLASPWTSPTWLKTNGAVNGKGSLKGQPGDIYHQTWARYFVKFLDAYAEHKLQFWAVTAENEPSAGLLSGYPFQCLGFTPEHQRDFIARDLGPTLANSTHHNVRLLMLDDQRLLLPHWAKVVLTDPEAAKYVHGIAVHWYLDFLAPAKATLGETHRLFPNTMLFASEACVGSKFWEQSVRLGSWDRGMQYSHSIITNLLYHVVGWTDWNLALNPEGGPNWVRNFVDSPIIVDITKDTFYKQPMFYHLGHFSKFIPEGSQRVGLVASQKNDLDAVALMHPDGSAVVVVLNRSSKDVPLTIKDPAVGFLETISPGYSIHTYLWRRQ
# Sequence of 3',5'-cyclic-AMP phosphodiesterase 4B (Homo sapiens) (Q07343 whole entry, looked up): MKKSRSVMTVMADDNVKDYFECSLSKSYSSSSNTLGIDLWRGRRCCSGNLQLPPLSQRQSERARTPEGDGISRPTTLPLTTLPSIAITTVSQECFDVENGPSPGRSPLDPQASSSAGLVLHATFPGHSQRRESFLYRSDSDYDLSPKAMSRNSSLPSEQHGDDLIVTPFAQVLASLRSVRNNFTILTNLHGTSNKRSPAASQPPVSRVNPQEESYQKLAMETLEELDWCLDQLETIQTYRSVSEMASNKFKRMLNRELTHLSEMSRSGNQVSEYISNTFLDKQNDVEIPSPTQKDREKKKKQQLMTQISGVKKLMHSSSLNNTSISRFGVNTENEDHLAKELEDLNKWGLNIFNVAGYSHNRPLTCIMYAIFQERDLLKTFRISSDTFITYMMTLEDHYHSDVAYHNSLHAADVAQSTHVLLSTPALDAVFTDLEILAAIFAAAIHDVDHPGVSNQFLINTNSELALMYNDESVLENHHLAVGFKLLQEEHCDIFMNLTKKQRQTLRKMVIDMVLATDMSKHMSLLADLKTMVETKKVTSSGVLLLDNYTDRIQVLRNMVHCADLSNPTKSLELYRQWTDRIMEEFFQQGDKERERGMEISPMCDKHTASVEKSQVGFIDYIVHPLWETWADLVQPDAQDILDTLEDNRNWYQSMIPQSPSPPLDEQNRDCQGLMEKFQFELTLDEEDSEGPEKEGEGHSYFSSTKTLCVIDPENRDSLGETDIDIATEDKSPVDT
# Sequence of Cytochrome P450 3A4 (Homo sapiens) (P08684 whole entry, looked up): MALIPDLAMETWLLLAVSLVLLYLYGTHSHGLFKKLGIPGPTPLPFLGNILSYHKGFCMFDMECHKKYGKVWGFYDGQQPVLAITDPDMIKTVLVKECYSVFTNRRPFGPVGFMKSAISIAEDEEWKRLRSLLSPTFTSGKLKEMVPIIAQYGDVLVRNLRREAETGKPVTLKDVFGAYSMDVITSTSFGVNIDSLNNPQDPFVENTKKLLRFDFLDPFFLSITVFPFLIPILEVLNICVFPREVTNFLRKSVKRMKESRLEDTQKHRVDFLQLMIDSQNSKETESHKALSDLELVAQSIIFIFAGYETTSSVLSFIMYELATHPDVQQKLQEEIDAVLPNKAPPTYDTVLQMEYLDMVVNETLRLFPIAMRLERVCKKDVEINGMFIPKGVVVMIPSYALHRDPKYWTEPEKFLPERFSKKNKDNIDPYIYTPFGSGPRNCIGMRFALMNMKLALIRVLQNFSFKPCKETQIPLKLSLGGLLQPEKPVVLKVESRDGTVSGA
# Sequence of Glucocorticoid receptor (Homo sapiens) (P04150 whole entry, looked up, the tested form may be a part): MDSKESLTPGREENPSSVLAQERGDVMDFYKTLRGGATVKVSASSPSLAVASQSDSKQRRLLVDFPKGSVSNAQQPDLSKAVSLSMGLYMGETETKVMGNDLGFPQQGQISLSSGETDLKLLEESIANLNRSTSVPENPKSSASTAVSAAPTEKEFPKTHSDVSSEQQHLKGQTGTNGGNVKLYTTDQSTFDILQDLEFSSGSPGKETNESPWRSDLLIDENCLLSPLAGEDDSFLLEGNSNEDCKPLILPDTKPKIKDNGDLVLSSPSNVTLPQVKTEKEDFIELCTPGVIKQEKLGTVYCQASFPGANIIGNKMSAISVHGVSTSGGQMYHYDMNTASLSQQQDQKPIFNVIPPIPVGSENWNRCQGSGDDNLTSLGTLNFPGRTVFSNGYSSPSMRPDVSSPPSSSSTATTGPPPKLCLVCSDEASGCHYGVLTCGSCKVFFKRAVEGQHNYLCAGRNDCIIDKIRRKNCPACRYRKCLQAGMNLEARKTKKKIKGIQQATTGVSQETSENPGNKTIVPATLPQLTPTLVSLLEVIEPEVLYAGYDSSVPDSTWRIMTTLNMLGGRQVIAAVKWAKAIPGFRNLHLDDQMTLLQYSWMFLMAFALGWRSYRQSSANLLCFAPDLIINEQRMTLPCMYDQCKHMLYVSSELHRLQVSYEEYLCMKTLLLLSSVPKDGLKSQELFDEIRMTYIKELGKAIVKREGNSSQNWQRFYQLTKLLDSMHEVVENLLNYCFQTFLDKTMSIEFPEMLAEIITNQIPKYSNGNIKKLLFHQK
# Sequence of Cytochrome P450 2C19 (Homo sapiens) (P33261 whole entry, looked up): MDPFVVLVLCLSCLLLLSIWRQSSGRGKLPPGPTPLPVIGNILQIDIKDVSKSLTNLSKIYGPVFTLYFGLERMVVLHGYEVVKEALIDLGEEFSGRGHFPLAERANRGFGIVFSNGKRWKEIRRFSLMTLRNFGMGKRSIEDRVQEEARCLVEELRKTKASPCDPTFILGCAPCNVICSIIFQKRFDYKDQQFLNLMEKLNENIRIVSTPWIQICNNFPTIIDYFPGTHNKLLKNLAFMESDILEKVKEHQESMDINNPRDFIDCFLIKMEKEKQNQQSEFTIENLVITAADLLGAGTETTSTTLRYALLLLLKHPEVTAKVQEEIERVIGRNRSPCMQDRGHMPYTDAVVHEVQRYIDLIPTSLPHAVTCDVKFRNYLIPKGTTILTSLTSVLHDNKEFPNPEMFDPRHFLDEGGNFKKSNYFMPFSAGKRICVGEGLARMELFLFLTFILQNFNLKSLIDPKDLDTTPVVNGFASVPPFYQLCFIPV
# Sequence of Cytochrome P450 1A2 (Homo sapiens) (P05177 whole entry, looked up): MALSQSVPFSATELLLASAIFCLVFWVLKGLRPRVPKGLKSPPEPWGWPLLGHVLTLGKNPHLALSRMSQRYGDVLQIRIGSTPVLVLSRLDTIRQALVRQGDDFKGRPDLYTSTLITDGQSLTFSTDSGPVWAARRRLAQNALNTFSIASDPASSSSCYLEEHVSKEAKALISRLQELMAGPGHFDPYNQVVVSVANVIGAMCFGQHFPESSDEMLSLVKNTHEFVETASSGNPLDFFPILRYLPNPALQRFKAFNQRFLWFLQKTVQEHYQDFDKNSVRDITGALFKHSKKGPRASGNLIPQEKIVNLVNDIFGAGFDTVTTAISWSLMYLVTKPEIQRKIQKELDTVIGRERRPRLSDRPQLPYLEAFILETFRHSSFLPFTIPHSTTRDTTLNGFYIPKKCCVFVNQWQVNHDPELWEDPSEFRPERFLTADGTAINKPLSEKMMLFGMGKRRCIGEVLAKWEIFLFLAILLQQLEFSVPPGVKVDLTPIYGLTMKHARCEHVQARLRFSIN
# Sequence of Cytochrome P450 2C9 (Homo sapiens) (P11712 whole entry, looked up): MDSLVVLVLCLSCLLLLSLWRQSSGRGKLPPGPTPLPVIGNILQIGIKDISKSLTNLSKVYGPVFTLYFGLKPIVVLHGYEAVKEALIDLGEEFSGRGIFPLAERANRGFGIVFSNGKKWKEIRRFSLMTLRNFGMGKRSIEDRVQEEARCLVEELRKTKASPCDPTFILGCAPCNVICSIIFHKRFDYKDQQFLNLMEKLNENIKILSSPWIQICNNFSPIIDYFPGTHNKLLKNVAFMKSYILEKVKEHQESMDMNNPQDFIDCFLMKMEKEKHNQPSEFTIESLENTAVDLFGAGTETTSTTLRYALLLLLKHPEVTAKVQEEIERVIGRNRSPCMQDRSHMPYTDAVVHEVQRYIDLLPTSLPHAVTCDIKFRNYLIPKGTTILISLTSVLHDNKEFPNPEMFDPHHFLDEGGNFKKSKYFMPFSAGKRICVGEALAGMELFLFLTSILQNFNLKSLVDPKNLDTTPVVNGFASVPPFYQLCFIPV
# Sequence of Cytochrome P450 2D6 (Homo sapiens) (P10635 whole entry, looked up): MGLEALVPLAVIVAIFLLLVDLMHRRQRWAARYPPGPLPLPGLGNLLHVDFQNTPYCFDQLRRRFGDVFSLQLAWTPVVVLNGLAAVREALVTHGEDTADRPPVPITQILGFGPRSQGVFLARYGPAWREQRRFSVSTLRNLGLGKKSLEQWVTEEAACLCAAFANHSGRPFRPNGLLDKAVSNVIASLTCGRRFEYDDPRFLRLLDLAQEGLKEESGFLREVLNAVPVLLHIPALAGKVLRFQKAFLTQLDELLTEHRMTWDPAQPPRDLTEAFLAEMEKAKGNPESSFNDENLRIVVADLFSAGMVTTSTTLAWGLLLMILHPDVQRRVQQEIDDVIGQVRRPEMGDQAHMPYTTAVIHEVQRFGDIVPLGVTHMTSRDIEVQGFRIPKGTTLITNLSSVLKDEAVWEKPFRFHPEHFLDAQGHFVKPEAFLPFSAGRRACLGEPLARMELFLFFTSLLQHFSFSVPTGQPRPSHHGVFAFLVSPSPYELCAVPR
Compound,Potency [1] [µM],"activity change, negative = inhibition [2] [%]",Potency [3],"activity change, negative = inhibition [4] [%]","activity, negative = inhibition [5] [%]",Potency [6] [µM],Potency [7],Potency [8],Potency [9],Potency [10],outcome [11],Potency [12] [µM],Potency [13],Potency [14],activation [15] [%],Potency [16],outcome [17]
CC(C)NC(=O)N1CCCC2(CCN(C(=O)c3ccco3)CC2)C1,> 11.4,4.82,inactive,-9.54,-11.2,> 46,inactive,inactive,inactive,2.51 µM (active),inactive,–,–,–,–,–,–
O=C(c1cccc(F)c1)N1CCC2(CC1)CN(c1ccc(-c3ccccc3)cc1)C2,> 11.4,9.76,inactive,-5.75,-20.4,> 46,inactive,inactive,2.51 µM (active),–,inactive,–,–,–,–,–,–
O=c1c(-c2ccc(F)c(F)c2)nc2cncnc2n1-c1ccccc1,> 11.4,-19.9,12.6 µM (active),3.06,–,> 46,inactive,–,inactive,–,inactive,> 9.22,–,–,–,–,–
O=C(c1cc(C(F)(F)F)cc(C(F)(F)F)c1)N1CCC2(CC1)CN(Cc1ccncc1)C2,> 11.4,-12.2,20 µM (active),-6.5,5.6,> 46,inactive,inactive,inactive,–,inactive,–,–,–,–,–,–
CS(=O)(=O)N1CCC2(CC1)CN(c1ccc(-c3ccccc3)cc1)C2,> 11.4,-8.52,inactive,-6.69,-25.1,> 46,inactive,inactive,–,–,inactive,–,inactive,–,–,–,–
COc1ncc2ncc(=O)n(Cc3ccc(F)cc3)c2n1,> 11.4,-11.8,12.6 µM (active),-5.96,-7.56,> 46,inactive,inactive,inactive,–,inactive,–,7.94 µM (active),–,–,–,–
N#Cc1cccc(-c2nc3cnc(N4CCNCC4)nc3n(C3CC3)c2=O)c1,> 11.4,13.2,5.01 µM (active),26.2,–,> 46,inactive,inactive,inactive,–,inactive,> 9.22,–,0.631 µM (active),–,–,–
COc1ccc(NC(=O)N2CCC3(CC2)CCN(C(=O)c2ccncc2)CC3)cc1,> 11.4,-0.635,25.1 µM (active),3.85,4.58,> 46,inactive,inactive,inactive,–,inactive,–,–,–,–,–,–
Cn1cccc1C(=O)N1CCC2(CC1)CCN(c1cccc(-c3ccccc3)c1)CC2,> 11.4,-12.9,20 µM (active),16.5,-8.63,> 46,–,inactive,–,–,inactive,–,–,–,–,–,–
CS(=O)(=O)N1CCC2(CCCN(C(=O)Nc3cccc(F)c3)C2)CC1,> 11.4,3.4,inactive,10.8,-4.84,> 46,inactive,inactive,inactive,–,inactive,–,–,–,–,–,–
COc1ncc2nc(CCc3ccccc3)c(=O)n(CCC#N)c2n1,> 11.4,-1.07,15.8 µM (active),-10.8,-4.61,> 46,inactive,inactive,–,–,inactive,–,–,–,-14.7,–,–
Cc1cccc(CNc2nc(-c3ccccc3CN(C)C)nc3ccccc23)c1,> 11.4,20.6,3.16 µM (active),-22.2,-0.581,> 46,inactive,–,inactive,–,inactive,–,–,–,–,inactive,inactive
COCC(=O)N1CCC2(CC1)CN(C(=O)Nc1ccccc1)C2,> 11.4,7.47,12.6 µM (active),18.9,-7.39,> 46,inactive,inactive,–,–,inactive,–,5.01 µM (active),–,–,–,–
COc1ccc(NC(=O)N2CCCC3(CCN(C(=O)c4ccc(OC)cc4)CC3)C2)cc1,> 11.4,-11.4,inactive,0.394,-3.96,–,inactive,inactive,inactive,–,inactive,–,–,–,–,–,–
O=C(c1ccco1)N1CCC2(CCCN(c3ccccc3)C2)CC1,> 11.4,-6.34,inactive,-15.1,-2.43,> 46,inactive,inactive,inactive,–,inactive,–,–,–,–,–,–
